# Measurements reported in PubChem BioAssay (NCI).
# Where “and” joins values, the source holds several entries; their conditions need not be identical. Equal values may be shown once. Compounds without any hit were thinned out: in the full panel of roughly 83,000, 20% have a hit.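 Negative percent growth values reflect cell death: -40 means 40% of the cells present at the start died, and -100 means all died.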 Calls of active or inactive are those of the source. The calls were made as follows: active = growth percent below 10; inactive = the rest.
# Legend:
# Test in all cases: NCI-60 one-dose screen, 48 h (100 = growth as untreated, 0 = no growth, -100 = all killed)
# Conditions in all cases: 10 µM unless noted
# [1] = system: HCT-15 colon
# [2] = system: HT29 colon
# [3] = system: SNB-75 CNS
# [4] = system: SNB-19 CNS
# [5] = system: U251 CNS
# [6] = system: PC-3 prostate
# [7] = system: SK-MEL-5 melanoma
# [8] = system: UACC-62 melanoma
# [9] = system: LOX IMVI melanoma
# [10] = system: SK-MEL-28 melanoma
Compound,growth [1],growth [2],growth [3],growth [4],growth [5],growth [6],growth [7],growth [8],growth [9],growth [10]
COc1ccc(-c2cc(-c3cccnc3)nc3sc4c(Cl)nnnc4c23)cc1OC,69.9% (inactive),87.9% (inactive),81.5% (inactive),95.6% (inactive),92.1% (inactive),81.1% (inactive),84.4% (inactive),81% (inactive),36.4% (inactive),112% (inactive)
Cc1nc2sc(C(=O)Nc3cccc4ccccc34)c(N)c2cc1C(=O)/C=C/c1ccccc1,-63.3% (active),-47.9% (active),8.27% (active),-27.1% (active),-67.3% (active),-8.41% (active),-17.8% (active),7.54% (active),-73.1% (active),23.6% (inactive)
C=C(CNCCO)[C@@H]1CC[C@]2(CO)CC[C@]3(C)[C@H](CC[C@@H]4[C@@]5(C)CCC(NCCc6ccc(O)cc6)C(C)(C)[C@@H]5CC[C@]43C)[C@@H]12 (stereo not given in full),-88.4% (active),-68.7% (active),-97.8% (active),-72.9% (active),-92.7% (active),-43.4% (active),-95.3% (active),-81.5% (active),-89.8% (active),-94.1% (active)
CC12CCC(C(=O)CC1=O)C2(C)C (stereo not given),103% (inactive) and 106% (inactive),108% (inactive) and 109% (inactive),87.5% (inactive) and 95.1% (inactive),107% (inactive) and 105% (inactive),99.6% (inactive) and 100% (inactive),97.2% (inactive) and 104% (inactive),99.8% (inactive) and 104% (inactive),102% (inactive) and 106% (inactive),97.3% (inactive) and 95.3% (inactive),106% (inactive)
COc1cc(C(=O)c2ccccc2C(=O)O)c(OC)c2c1CCCC2,93.4% (inactive) and 104% (inactive),105% (inactive) and 98.2% (inactive),94.1% (inactive) and 87.4% (inactive),94.6% (inactive) and 102% (inactive),97% (inactive) and 100% (inactive),93.3% (inactive) and 103% (inactive),96.6% (inactive) and 97.5% (inactive),96.1% (inactive) and 101% (inactive),94.3% (inactive) and 94.1% (inactive),102% (inactive) and 113% (inactive)
Nc1nc(Nc2ccc(F)cc2)nn1C(=O)c1cc(Cl)ccc1Cl,69.1% (inactive),70.8% (inactive),76.7% (inactive),65.8% (inactive),76.1% (inactive),75.6% (inactive),87% (inactive),60.8% (inactive),48.4% (inactive),86% (inactive)
Cc1nc2sc(C(=O)Nc3cccc4ncccc34)c(N)c2cc1C(C)O (stereo not given),64.1% (inactive),52.8% (inactive),76.6% (inactive),67.8% (inactive),83.4% (inactive),72.9% (inactive),56.8% (inactive),42.9% (inactive),73.8% (inactive),67.3% (inactive)
Nc1nc(CSc2n[nH]c(N)n2)nc(Nc2ccccc2)n1,94.2% (inactive),106% (inactive),82.2% (inactive),101% (inactive),99.9% (inactive),101% (inactive),101% (inactive),91.9% (inactive),98.3% (inactive),100% (inactive)
Nc1nc(Cl)nc2c1ncn2C1OC(CO)C(O)C1O (stereo not given),60.8% (inactive) and 68.4% (inactive),105% (inactive) and 87.7% (inactive),105% (inactive) and 91.5% (inactive),52% (inactive) and 53.5% (inactive),74.6% (inactive) and 64.1% (inactive),65.6% (inactive) and 67.5% (inactive),67.6% (inactive) and 52.4% (inactive),90.1% (inactive) and 80.5% (inactive),88.7% (inactive) and 66.6% (inactive),64.6% (inactive) and 75.2% (inactive)
CCN(c1cc(-c2ccc(CN3CCC(/C=C/S(=O)(=O)c4ccccc4)CC3)cc2)cc(C(=O)NCc2c(C)cc(C)[nH]c2=O)c1C)C1CCOCC1,54.8% (inactive),21.2% (inactive),37.5% (inactive),80.1% (inactive),66.9% (inactive),53.7% (inactive),71.9% (inactive),76.6% (inactive),68.9% (inactive),97.9% (inactive)
CCOc1nc(-c2ccccc2)cc2c(O)c(C(=O)N/N=C/c3ccc(N(C)C)cc3)[nH]c(=O)c12,117% (inactive),145% (inactive),124% (inactive),133% (inactive),94.7% (inactive),88.9% (inactive),105% (inactive),98.2% (inactive),97.8% (inactive),98.5% (inactive)
CCNC(=O)Nc1ncccc1OCc1ccc(F)cc1,99.7% (inactive),95.5% (inactive),102% (inactive),102% (inactive),96.8% (inactive),103% (inactive),101% (inactive),94.6% (inactive),94.6% (inactive),113% (inactive)
CSc1nnc(-c2cc3c([nH]c4ccccc43)c(-c3cccc(O)c3)n2)n1-c1ccc(C)cc1,23.2% (inactive),8.92% (active),30.1% (inactive),54.3% (inactive),29.4% (inactive),25.8% (inactive),13.5% (inactive),40.1% (inactive),29.3% (inactive),9.42% (active)
NC1=CC(=O)c2cccnc2C1=O,19.9% (inactive),54.8% (inactive),-81.2% (active),6.26% (active),-82% (active),15.4% (inactive),-97.8% (active),-90.5% (active),-74.3% (active),-73.7% (active)
O=C(c1ccc(Nc2nccc(NCCCNc3ccnc4cc(Cl)ccc34)n2)cc1)N1CCCCC1,92.2% (inactive),19.7% (inactive),90.5% (inactive),35% (inactive),23% (inactive),36.5% (inactive),43.7% (inactive),21.4% (inactive),-14.3% (active),71.8% (inactive)
CN1CCN(c2ccc(Nc3ncc(C(N)=O)c(NCCCNC(=O)C4CCC4)n3)cc2)CC1,111% (inactive),44.4% (inactive),67.7% (inactive),63.9% (inactive),67% (inactive),77.6% (inactive),92.3% (inactive),108% (inactive),64.8% (inactive),103% (inactive)
CCOC(=O)c1cc2c(n1Cc1cc(OC)cc(OC)c1Br)-c1nc(NC(C)=O)sc1CCC2,83% (inactive),63.3% (inactive),65.7% (inactive),83.9% (inactive),63.3% (inactive),22.1% (inactive),82.1% (inactive),67.3% (inactive),80.3% (inactive),98.6% (inactive)
Cc1cc(N2CCN(CC(=O)Nc3ccc4c(ccn4Cc4ccccc4)c3)CC2)nc(N2CCCCCC2)n1,28.2% (inactive),5.17% (active),66.6% (inactive),57.3% (inactive),38.4% (inactive),28.2% (inactive),49.2% (inactive),43.2% (inactive),34.9% (inactive),63.4% (inactive)
CC(C)(C)c1cc(NC(=O)Nc2ccc(-c3cn4c(n3)sc3cc(OCCN5CCOCC5)ccc34)cc2)no1,23.8% (inactive) and 51.5% (inactive),-41.7% (active) and -1.96% (active),45.4% (inactive) and -7.53% (active),37.4% (inactive) and 11.4% (inactive),-3.4% (active) and 0.378% (active),22.8% (inactive) and 15.2% (inactive),13.5% (inactive) and 9.61% (active),-53.4% (active) and 5.34% (active),0.319% (active) and 23.4% (inactive),42.9% (inactive) and 33.8% (inactive)
CCCCC(NC(=O)CN1C(=O)/C(=C/C(C)=C/c2ccccc2)SC1=S)C(=O)O (stereo not given),108% (inactive),120% (inactive),98.7% (inactive),95.7% (inactive),110% (inactive),107% (inactive),101% (inactive),92.7% (inactive),94.7% (inactive),104% (inactive)
CN1Cn2c(ccc2C(F)(F)F)C(=O)CS1(=O)=O,105% (inactive),105% (inactive),79.1% (inactive),105% (inactive),101% (inactive),105% (inactive),103% (inactive),99.4% (inactive),99.2% (inactive),105% (inactive)
CC(Sc1ccccc1)C(=O)O (stereo not given),100% (inactive),99.3% (inactive),91.6% (inactive),94.5% (inactive),91.1% (inactive),103% (inactive),106% (inactive),94.5% (inactive),95.6% (inactive),106% (inactive)
CN(C)C1CCN(C(=O)c2ccc(NC(=O)Nc3ccc(-c4nc(N5CCOCC5)c5cccn5n4)cc3)cc2)CC1,40.5% (inactive),6.06% (active),-40.5% (active),3% (active),5.17% (active),3.69% (active),-63.6% (active),-43.5% (active),-2.24% (active),-22.4% (active)
Nc1nc2c(s1)CCc1cn(S(=O)(=O)c3ccccc3)cc1-2,98.3% (inactive) and 99.3% (inactive),106% (inactive),80.5% (inactive) and 89.9% (inactive),94.6% (inactive) and 97% (inactive),80.3% (inactive) and 97.7% (inactive),75.6% (inactive) and 84.4% (inactive),90.1% (inactive) and 95% (inactive),79.4% (inactive) and 96.3% (inactive),84.1% (inactive) and 104% (inactive),113% (inactive) and 104% (inactive)
CC(=O)OC[C@]12CCC(C)(C)C=C1[C@H]1CC[C@@H]3[C@@]4(C)CCCNC(C)(C)[C@@H]4CC[C@@]3(C)[C@]1(C)CC2,89.6% (inactive),31.6% (inactive),71.8% (inactive),53.4% (inactive),35.3% (inactive),37% (inactive),9.31% (active),34.4% (inactive),72.5% (inactive),59.1% (inactive)
COC(=O)c1nc(-c2ccc(C)cc2)oc1S(=O)(=O)c1ccc(Cl)cc1,73.5% (inactive),102% (inactive),100% (inactive),96.4% (inactive),93.4% (inactive),97% (inactive),96.5% (inactive),90.4% (inactive),42.3% (inactive),99% (inactive)
O=C(/C=C/c1ccc([N+](=O)[O-])cc1)c1ccccc1,77.2% (inactive),50.7% (inactive),83.4% (inactive),98.5% (inactive),80.8% (inactive),77.5% (inactive),94.5% (inactive),94.9% (inactive),61.4% (inactive),103% (inactive)
CN1CCN(C(=O)OCc2nc3c(N4CCOCC4)nc(Cl)nc3n2C)CC1,-55.4% (active),-67.7% (active),-21.7% (active),57.9% (inactive),-14.1% (active),-16.9% (active),-12.8% (active),-78% (active),-96.2% (active),-95.5% (active)
